In PubChem BioAssay AID504465 (National Center for Advancing Translational Sciences (NCATS), 2011):
Hit rate of the full screen: of about 2,100 compounds, about 210 (10%) were called active. About 53% were inconclusive and are not listed. Calls come from the whole dose curve; as a rule, active = well fitted inhibition curve with a large enough effect; inconclusive = small, poorly fitted or top-dose-only effect, or effect the other way; inactive = no such curve, though single readings can be large or run the other way. The list shows a part of the results. A call without a number means that no potency is given here.

assay: IN Cell qHTS Assay for Inhibitors of the mTORC1 Signaling Pathway in MEF (Tsc2-/-, p53-/-) Cells: Sytravon; settings: phospho-rpS6 immunofluorescence, 24 h; series mostly up to 38.3 µM; note: nearly all actives have a fitted effect of over 60% in size
Outline: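 Immunofluorescence of rpS6 phosphorylation (Ser235/236) in mouse embryonic fibroblasts lacking Tsc2 and p53, after 24 h compound exposure; Hoechst-normalized signal imaged, each well scored as % active cells relative to rapamycin (7.5 nM) and DMSO controls.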
Potency is the fitted concentration of half-maximal effect.

Row | Structure (SMILES) | Potency
1 | COc1ccc(OC)c(NC(=O)CN2C(=O)COc3ccc(S(=O)(=O)NC4CCCC4)cc32)c1 | inactive
2 | CCC1CCc2nc3sc(C(=O)Nc4ccc(C)cc4)c(N)c3cc2C1 (stereo not drawn) | 5.21 µM (active)
3 | CC(C)(C)c1ccc(C2NC(=O)c3n[nH]c(-c4cccs4)c32)cc1 (stereo not drawn) | inactive
4 | COc1ccc(Cn2c(C(=O)O)c(CNC3CCCCCC3)c3ccc(OC)cc32)cc1 | inactive
5 | Cc1cc(C)cc(NS(=O)(=O)c2ccc(-c3cc(C)no3)s2)c1 | inactive
6 | COCCn1c(=O)[nH]c2cc(C(=O)N3CCN(c4ccc(Cl)cc4)CC3)ccc2c1=O | inactive
7 | CCCN(CCC)CC(O)Cn1cc(/C=C/C(=O)c2ccc(OCC)cc2)c2ccccc21 (stereo not drawn) | 14.7 µM (active)
8 | CCCN1C(=O)C(O)(CC(=O)c2ccc(C(C)C)cc2)c2ccccc21 (stereo not drawn) | inactive
9 | O=C(CC1(O)C(=O)N(CCc2ccccc2)c2ccc(Br)cc21)c1ccccc1O (stereo not drawn) | 20.7 µM (active)
10 | CCOC(=O)c1c(C)oc2ncnc(N3CCN(c4cccc(Cl)c4)CC3)c12 | inactive
11 | CCOc1cc(C2c3c(-c4ccc(Br)cc4)n[nH]c3C(=O)N2c2ccc(Cl)cc2)ccc1O (stereo not drawn) | inactive
12 | COc1ccc(NC(=O)CCS(=O)(=O)c2nc(-c3cccs3)cc(C(F)(F)F)n2)cc1 | inactive
13 | COc1ccc(-c2nc(SCC(=O)NCc3ccccc3Cl)n[nH]2)cc1 | inactive
14 | COc1ccc(NC(=O)CCn2cnc3onc(-c4ccc(F)cc4)c3c2=O)cc1OC | inactive
15 | COc1cc(-c2nc(-c3ccccc3)c(-c3ccc(Br)cc3)[nH]2)cc(OC)c1O | inactive
16 | COc1cccc(-c2nc3c(c(SCC(=O)Nc4cccc(C)c4C)n2)Cc2c(CO)cnc(C)c2O3)c1 | inactive
17 | Cc1cccc(C(=O)Nc2c(-c3ccc(F)cc3)nc3ccccn23)c1 | inactive
18 | CCOC(=O)c1ccc(N2C(=O)c3n[nH]c(-c4cccs4)c3C2c2cccc(F)c2)cc1 (stereo not drawn) | 13.1 µM (active)
19 | COc1ccc(-n2c(SCCC(C)C)nc3sc4c(c3c2=O)CC(C(C)C)OC4)cc1 (stereo not drawn) | inactive
20 | Cc1ccc2c(CNCCc3ccc(Cl)cc3)c(C(=O)O)n(Cc3ccc(F)cc3)c2c1 | inactive

Row | Structure (SMILES) | Potency
21 | COc1ccccc1Nc1c2c(nc3ccc(NC(=O)c4cccc(OC)c4OC)cc13)CCCC2 | 5.85 µM (active)
22 | COc1ccc(-c2ccc(CCC(=O)O)n2-c2ccccc2O)cc1 | inactive
23 | CCCCOc1ccc(CN2C(=O)C(=O)c3cc(Br)cc(C)c32)cc1OC | 5.85 µM (active)
24 | COc1ccccc1CN1COc2ccc3c(oc(=O)c4ccccc43)c2C1 | inactive
25 | CCOc1cc(C2C(C(=O)OC)=C(C)NC3=C2C(=O)c2ccccc23)cc(Br)c1OCC (stereo not drawn) | inactive
26 | CCOC(=O)Cn1c(=O)n(-c2ccccc2OC)c2nc(-c3ccccc3F)nc(C(N)=O)c21 | inactive
27 | CC(C)(C)c1ccc(OCC(=O)NCC2(N3CCOCC3)CCCCC2)cc1 | inactive
28 | CCC(=O)Nc1cc(-c2nc3cc(C)cc(C)c3o2)ccc1C | inactive
29 | CC1CCc2nc3ncn(CC(=O)Nc4cccc(C#N)c4)c(=O)c3cc2C1 (stereo not drawn) | inactive
30 | CCCN1CCN(CCCNC(=O)c2ccc3c(c2)sc2nc(-c4ccc(OCC)cc4)cn23)CC1 | 1.85 µM (active)
31 | Cc1c(Cl)cccc1NC(=O)c1ccc2c(c1)nnn2C1CCCC1 | inactive
32 | Cc1ccccc1Oc1nc2ccccn2c(=O)c1/C=C(\C#N)c1nc2ccccc2[nH]1 | inactive
33 | Nc1c(C(=O)Nc2ccccc2F)sc2nc3c(cc12)CCCCCC3 | inactive
34 | CCCCNC(=O)CSc1nc2n[nH]c(C)c2c(=N)n1-c1cccc(Cl)c1C | inactive
35 | CC1CCCCN1S(=O)(=O)c1cc2c(=O)nc3ccccn3c2cc1Cl (stereo not drawn) | inactive
36 | CCC(C)NC(=O)CSc1nc2cc3c(cc2c(=O)n1CCCC(=O)NCCc1ccc(OC)c(OC)c1)OCO3 (stereo not drawn) | inactive
37 | CCCCC(=O)Nc1nnc(S(=O)(=O)N2CCCCCC2)s1 | inactive
38 | Cc1cccc(CN2C(=O)c3ccccc3Sc3ccc(C(=O)NC4CCCCC4)cc32)c1 | inactive
39 | CCOC(=O)c1cc(S(=O)(=O)NCc2ccc(C)cc2)[nH]n1 | inactive
40 | CCC1CN(C(=O)N2CCC(C(=O)NCCN(CC)CC)CC2)c2ccccc2O1 (stereo not drawn) | inactive

Row | Structure (SMILES) | Potency
41 | CC1CCCCN1CC(=O)N1CCCc2c1c(=O)oc1ccc(OCc3ccccc3)cc21 (stereo not drawn) | 13.1 µM (active)
42 | COc1ccc(Cn2ccc3nc(C)c(C(=O)N4CCN(c5ccc(OC)cc5)CC4)cc3c2=O)cc1 | inactive
43 | Cc1ccccc1C1CC(=O)Nc2ccc3ccccc3c21 (stereo not drawn) | inactive
44 | Cc1c(Cl)cccc1NC(=O)NCc1c(-n2cccc2)sc2c1CCCC2 | inactive
45 | Cc1nn(C)c2c1c(-c1ccccc1)cc(=O)n2Cc1ccccc1C#N | inactive
46 | O=C(Nc1ccc(Br)cc1)c1cc(S(=O)(=O)N2CCc3ccccc32)ccc1F | inactive
47 | Cc1cc(C)cc(NC(=O)C2CCCN2S(=O)(=O)c2ccc3nc(-c4ccccc4)[nH]c3c2)c1 (stereo not drawn) | inactive
48 | CCCN(CCC)CCCNC(=O)c1cc2c(-c3ccc(OC)c(OC)c3)nn(C)c2s1 | 16.5 µM (active)
49 | CCc1cccc(NC(=O)Cn2c(=O)n(CCC(=O)NCc3ccccc3Cl)c(=O)c3sccc32)c1 | inactive
50 | COc1ccc(-c2ccc3c(N)c(C(=O)Nc4cccc(C)c4)sc3n2)cc1 | 13.1 µM (active)
51 | COc1ccccc1Nc1nn2c(=O)c3ccc(C(=O)NCCc4ccccc4)cc3nc2s1 | inactive
52 | COC(=O)COc1ccc(-c2nnc(Nc3ccc(O)cc3)c3ccccc23)cc1 | inactive
53 | COc1ccccc1N1CCN(S(=O)(=O)c2ccc(-n3cnnn3)cc2)CC1 | inactive
54 | CCOCCCNC(=O)C1CCN(c2nc3ccc(Cl)cc3[nH]2)CC1 | inactive
55 | CCN1C(=O)C(O)(c2c(C)[nH]c3ccccc23)c2ccccc21 (stereo not drawn) | inactive
56 | Cc1ccccc1NC(=O)Cn1c(=O)n(CCCCCC(=O)NCc2ccc3c(c2)OCO3)c(=O)c2sccc21 | inactive
57 | Cc1cc(-c2ccc(S(=O)(=O)Nc3cc(Cl)ccc3C)s2)on1 | inactive
58 | CCc1cccc(NC(=O)c2ccc(CNS(=O)(=O)c3ccc4c(c3)C(C)(C)C(=O)N4C)cc2)c1 | inactive
